Several values for one entry are separate records, joined by “and”; a condition that tells them apart may be missing. Identical values can stand only once. About 2,000 (36%) of roughly 5,500 compounds were called active. Another 18% or so got no clear call; they are omitted. Cut-off read from the data, not from the text of the source: active = normalized growth mostly below about 0.91 (no sharp cut-off); inconclusive = no clear call, values can overlap the other calls; inactive = mostly above about 0.92. This is one part of the list.
Experiment: chemical genetic growth profiling, strain panel (AID 1159580);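 note: tested at 20 µM; growth read once vehicle control cultures reached saturation at 30 °C; 1 = growth at the plate median or of vehicle wells; lower values mean less growth of the strain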
Details: growth OD

Measured: normalized growth

Cc1c(OCC(F)(F)F)ccnc1CS(=O)c1nc2ccccc2[nH]1 (stereo not given)
inactive: S. cerevisiae deletion strains, locus YJR075W, strain HOC1, hits give low values 0.948 and 0.981 | S. cerevisiae deletion strains, locus YKL009W, strain mrt4, hits give low values 0.991 | S. cerevisiae deletion strains, locus YKL068W, hits give low values 0.997 | S. cerevisiae deletion strains, locus YKL085W, strain MDH1 (second series), hits give low values 0.939 | S. cerevisiae deletion strains, locus YKL085W, strain MDH1, hits give low values 0.939 | S. cerevisiae deletion strains, locus YKL160W, strain elf1, hits give low values 1.01 | S. cerevisiae deletion strains, locus YKL190W, strain CNB1, hits give low values 0.987 | S. cerevisiae deletion strains, locus YKR001C, strain vps1, hits give low values 0.914 | S. cerevisiae deletion strains, locus YKR026C, strain gcn3, hits give low values 1 | S. cerevisiae deletion strains, locus YKR091W, strain srl3, hits give low values 1.01 | S. cerevisiae deletion strains, locus YLL001W, strain dnm1, hits give low values 1.01 | S. cerevisiae deletion strains, locus YLL026W, hits give low values 1.02 | S. cerevisiae deletion strains, locus YLL041C, strain sdh2, hits give low values 1.01 | S. cerevisiae deletion strains, locus YLR027C, strain aat2, hits give low values 1.01 | S. cerevisiae deletion strains, locus YLR039C, strain RIC1, hits give low values 0.985 | S. cerevisiae deletion strains, locus YLR058C, strain SHM2, hits give low values 0.966 | S. cerevisiae deletion strains, locus YLR102C, strain apc9, hits give low values 1 | S. cerevisiae deletion strains, locus YLR221C, strain rsa3, hits give low values 1 | S. cerevisiae deletion strains, locus YLR258W, strain gsy2, hits give low values 1.02 | S. cerevisiae deletion strains, locus YLR262C, strain YPT6 (second series), hits give low values 1.05 | S. cerevisiae deletion strains, locus YLR262C, strain YPT6, hits give low values 0.998 | S. cerevisiae deletion strains, locus YLR320W, strain mms22, hits give low values 1.01 | S. cerevisiae deletion strains, locus YLR330W, strain CHS5, hits give low values 0.987 | S. cerevisiae deletion strains, locus YLR342W, strain FKS1 (second series), hits give low values 0.926 | S. cerevisiae deletion strains, locus YLR342W, strain FKS1, hits give low values 1.04 | S. cerevisiae deletion strains, locus YLR357W, strain rsc2, hits give low values 1.01 | S. cerevisiae deletion strains, locus YLR370C, strain arc18, hits give low values 1.02 | S. cerevisiae deletion strains, locus YLR371W, strain rom2, hits give low values 0.989 | S. cerevisiae deletion strains, locus YLR384C, strain iki3, hits give low values 1.02 | S. cerevisiae deletion strains, locus YML016C, strain PPZ1, hits give low values 0.979 | S. cerevisiae deletion strains, locus YML032C, strain rad52, hits give low values 0.93 | S. cerevisiae deletion strains, locus YML120C, strain ndi1, hits give low values 1.02 | S. cerevisiae deletion strains, locus YML124C, strain tub3, hits give low values 0.997 | S. cerevisiae deletion strains, locus YMR058W, strain fet3, hits give low values 1.01 | S. cerevisiae deletion strains, locus YMR078C, strain ctf18, hits give low values 0.989 | S. cerevisiae deletion strains, locus YMR125W, strain sto1, hits give low values 1.02 | S. cerevisiae deletion strains, locus YMR129W, hits give low values 1.02 | S. cerevisiae deletion strains, locus YMR205C, strain PFK2, hits give low values 1.04 | S. cerevisiae deletion strains, locus YMR223W, strain ubp8, hits give low values 0.981 | S. cerevisiae deletion strains, locus YMR231W, strain pep5, hits give low values 1.02 | S. cerevisiae deletion strains, locus YMR263W, strain SAP30, hits give low values 0.97 and 0.99 | S. cerevisiae deletion strains, locus YMR307W, strain GAS1, hits give low values 0.907 | S. cerevisiae deletion strains, locus YNL067W, strain RPL9B, hits give low values 0.958 | S. cerevisiae deletion strains, locus YNL071W, strain lat1, hits give low values 1.01 | S. cerevisiae deletion strains, locus YNL128W, strain TEP1, hits give low values 0.974 | S. cerevisiae deletion strains, locus YNL153C, strain GIM3, hits give low values 0.956 | S. cerevisiae deletion strains, locus YNL175C, strain NOP13, hits give low values 0.996 | S. cerevisiae deletion strains, locus YNL197C, strain WHI3, hits give low values 0.998 | S. cerevisiae deletion strains, locus YNL209W, strain ssb2, hits give low values 1.01 | S. cerevisiae deletion strains, locus YNL224C, strain SQS1, hits give low values 0.993 | S. cerevisiae deletion strains, locus YNL233W, strain BNI4, hits give low values 0.941 | S. cerevisiae deletion strains, locus YNL248C, strain rpa49, hits give low values 1.02 | S. cerevisiae deletion strains, locus YNL250W, strain rad50, hits give low values 0.902 | S. cerevisiae deletion strains, locus YNL322C, strain KRE1 (second series), hits give low values 1.02 | S. cerevisiae deletion strains, locus YNL322C, strain KRE1, hits give low values 0.998 | S. cerevisiae deletion strains, locus YNR049C, strain mso1, hits give low values 1.01 | S. cerevisiae deletion strains, locus YNR052C, strain pop2, hits give low values 0.98 | S. cerevisiae deletion strains, locus YOL006C, strain TOP1, hits give low values 0.989 | S. cerevisiae deletion strains, locus YOL012C, strain htz1 0.898 | S. cerevisiae deletion strains, locus YOL147C, strain pex11, hits give low values 0.965 | S. cerevisiae deletion strains, locus YOR001W, strain rrp6, hits give low values 1.02 | S. cerevisiae deletion strains, locus YOR061W, strain CKA2, hits give low values 0.992 | S. cerevisiae deletion strains, locus YOR069W, strain VPS5, hits give low values 0.989 | S. cerevisiae deletion strains, locus YOR070C, strain gyp1, hits give low values 1.02 | S. cerevisiae deletion strains, locus YOR080W, strain dia2, hits give low values 1.01 | S. cerevisiae deletion strains, locus YOR083W, strain WHI5 (second series), hits give low values 0.966 | S. cerevisiae deletion strains, locus YOR083W, strain WHI5, hits give low values 1.01 | S. cerevisiae deletion strains, locus YOR106W, strain vam3, hits give low values 0.991 | S. cerevisiae deletion strains, locus YOR136W, strain idh2, hits give low values 0.979 | S. cerevisiae deletion strains, locus YOR144C, strain elg1, hits give low values 0.977 | S. cerevisiae deletion strains, locus YOR184W, strain ser1, hits give low values 0.881 | S. cerevisiae deletion strains, locus YOR231W, strain MKK1, hits give low values 0.91 | S. cerevisiae deletion strains, locus YOR265W, strain rbl2, hits give low values 1.02 | S. cerevisiae deletion strains, locus YOR270C, strain vph1, hits give low values 1.06 | S. cerevisiae deletion strains, locus YOR290C, strain snf2, hits give low values 1.01 | S. cerevisiae deletion strains, locus YOR316C, strain cot1, hits give low values 0.988 | S. cerevisiae deletion strains, locus YPL051W, strain arl3, hits give low values 0.993 | S. cerevisiae deletion strains, locus YPL055C, strain LGE1, hits give low values 0.955 and 0.953 | S. cerevisiae deletion strains, locus YPL078C, strain atp4, hits give low values 1.02 | S. cerevisiae deletion strains, locus YPL106C, strain sse1, hits give low values 1.01 | S. cerevisiae deletion strains, locus YPL240C, strain hsp82, hits give low values 1.02 | S. cerevisiae deletion strains, locus YPL241C, strain CIN2, hits give low values 1 | S. cerevisiae deletion strains, locus YPR119W, strain clb2, hits give low values 0.996 | S. cerevisiae deletion strains, locus YPR141C, strain kar3, hits give low values 1.01 | S. cerevisiae deletion strains, locus YPR163C, strain tif3, hits give low values 0.976 | S. cerevisiae deletion strains, locus YPR167C, strain met16, hits give low values 0.988 | S. cerevisiae deletion strains, strain wtn01, hits give low values 0.95 | S. cerevisiae strains, strain wild type, hits give low values 0.972
active: S. cerevisiae deletion strains, locus YLR113W, strain HOG1, hits give low values 0.581 | S. cerevisiae deletion strains, locus YLR268W, strain sec22, hits give low values 0.826 | S. cerevisiae deletion strains, locus YLR418C, strain cdc73, hits give low values 0.828 | S. cerevisiae deletion strains, locus YNL183C, strain NPR1, hits give low values 0.789 | S. cerevisiae deletion strains, locus YNL271C, strain bni1, hits give low values 0.913 | S. cerevisiae deletion strains, locus YNL298W, strain CLA4, hits give low values 0.834 | S. cerevisiae deletion strains, locus YNL307C, strain MCK1, hits give low values 0.872

— PubChem BioAssay AID1159580 (chemical genetic matrix, 2015)
